{"source": "PubChem BioAssay (NCI)", "note": "This is part of a sample that, as a whole, favours compounds with a hit. Of some 83,000 tested, about 20% had one in any assay.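 Growth was measured after 48 h exposure to one concentration of compound in 96-well plates. Values under 10 count as active.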 A number with no mark means an inactive call. Calls of active or inactive are those of the source."}
{"tested_on": "SK-OV-3 ovarian", "assay": "NCI-60 one-dose screen, 48 h (100 = growth as untreated, 0 = no growth, -100 = all killed)", "conditions": "10 µM unless noted"}
{"smiles": "CC1(C)NCCC[C@]2(C)[C@H]3CC[C@@H]4[C@H]5[C@H](C(=O)/C=C/c6ccco6)CC[C@]5(CO)CC[C@@]4(C)[C@]3(C)CC[C@@H]12", "growth": "93.1%"}
{"smiles": "CCCCCCNC(=O)Oc1ccc(/C(=C(\\C)c2ccccc2)c2ccc(OCCCN(C)C)cc2)cc1", "growth": "95.6%"}
{"smiles": "CN1CCN(CCNc2nccc(-c3c(-c4cccc(O)c4)nc4sccn34)n2)S1(=O)=O", "growth": "47.1%"}
{"smiles": "NC(=NCCCOc1ccc(F)cc1)Nc1ccc(Cl)cc1", "growth": "75.6%"}
{"smiles": "Cc1cc(Cl)nc(N(CCNc2ccnc3cc(Cl)ccc23)Cc2ccccn2)n1", "growth": "82.9%"}
{"smiles": "COc1ccc(-c2cnc3c(-c4cccc5cnccc45)cnn3c2)cc1", "growth": "68.6%"}
{"smiles": "CCOC(=O)c1cc(C#N)n2ccc3ccccc3c12", "growth": "36.5%"}
{"smiles": "N#CC(C(=O)/C(=N/NC(=O)c1ccccc1O)C(C#N)c1ccccc1)c1ccccc1", "note": "(stereo not drawn)", "growth": "45.9%"}
{"smiles": "N#C/C(=C\\c1cccc(C#N)c1)c1ccccc1", "growth": "105%"}
{"smiles": "CCN(CC)CCn1c(=O)c2cc(OC)c(OC)cc2c2ccc3cc4c(cc3c21)OCO4", "growth": "32.8%"}
{"smiles": "COc1ccc2nc(-c3ccc(-c4noc(-c5cc(OC)c(OC)c(OC)c5)n4)cc3)[nH]c2c1", "growth": "116%"}
{"smiles": "CC(C)(C)[Si](C)(C)OC1[C@@H](O[Si](C)(C)C(C)(C)C)[C@@H](CNC(=O)NC(=O)CCl)O[C@H]1n1cnc2c(NC(=O)Nc3ccccc3)ncnc21", "note": "(stereo partly drawn)", "growth": "-92.9% (active)"}
{"smiles": "O=C1C=CC(=O)N1c1cccc(Cl)c1", "growth": "108%"}
{"smiles": "O=C(O)c1ccc2c(c1)C(=O)N(Cc1ccccc1)C2=O", "growth": "106%"}
{"smiles": "O=C(Cc1ccccc1)NNc1nc(Cl)nc(N2CCN(C(c3ccccc3)c3ccccc3)CC2)n1", "growth": "105%"}
{"smiles": "O=C(/C=C/c1c(-c2ccc(Cl)cc2)nn(-c2ccccc2)c1C(F)(F)F)c1ccc(Cl)cc1", "growth": "82.7%"}
{"smiles": "O=C1Nc2ccccc2/C1=C\\c1c(-c2ccc(F)cc2)nc2ccccn12", "growth": "62.7%"}
{"smiles": "COc1cc(C2C3=C(COC3=O)N(CCO)c3cc4c(cc32)CCC4)cc(OC)c1OC", "note": "(stereo not drawn)", "growth": "-32.1% (active)"}
{"smiles": "CC(c1ccccc1)C(C(=O)c1ccccc1)c1ccccc1", "note": "(stereo not drawn)", "growth": "101%"}
{"smiles": "C#Cc1cccc(NC(=O)Nc2cccc(NC(=O)CCl)c2)c1", "growth": "59% [8.25 µM]"}
{"smiles": "COc1cc(-c2cc(-c3ccc(N(C)C)cc3)nc(N3CCOCC3)c2C#N)cc(OC)c1OC", "growth": "55.9%"}
{"smiles": "Cc1nc2sccn2c1-c1cn2ccsc2n1", "growth": "94.9%"}
{"smiles": "COc1cc(CC(=O)n2ncc3ccc(N)cc32)cc(OC)c1OC", "growth": "95.6%"}
{"smiles": "COC(=O)C(CC=O)C(=O)C(=O)Nc1cccc(C(F)(F)F)c1", "note": "(stereo not drawn)", "growth": "93.5%"}
{"smiles": "CCNc1nc2ccc(Nc3ccnc4cc(Cl)ccc34)cc2[nH]1", "growth": "108%"}
{"smiles": "O=C1/C=C/[C@@H](O)[C@@H]2C[C@@H](O)C[C@H]2/C=C/CCC[C@H](CCc2cccc3ccccc23)O1", "growth": "18.1%"}
{"smiles": "COc1cc2c(cc1OC)C(=O)/C(=C/c1cc(C)c(O)c(C)c1)S2", "growth": "52.1%"}
{"smiles": "Cc1ccc(-n2c3c(c(-c4ccccc4)c2-c2ccccc2)C2=NCCN2C=N3)cc1", "growth": "94.7%"}
{"smiles": "NS(=O)(=O)c1ccc(CCn2c(SCC(=O)c3ccc(Cl)cc3)nc3ccccc3c2=O)cc1", "growth": "107%"}
{"smiles": "COc1cc(NC(=O)CSc2nc3ccc(C)cc3c(=O)n2Cc2ccccc2)cc(OC)c1OC", "growth": "40%"}
{"smiles": "CN1[C@@H]2CC[C@H]1/C(=C\\c1ccccc1)C(=O)/C2=C/c1ccccc1", "growth": "79.1%"}
{"smiles": "Cc1ccc(C(=O)/C(=C/c2ccc([N+](=O)[O-])cc2)SCc2ccc(Cl)cc2)cc1", "growth": "101%"}
{"smiles": "Cc1c2cc[nH]c(=O)c2c(C)c2c1[nH]c1cc(OCCN3CCN(C)CC3)ccc12", "growth": "-1.65% (active)"}
